High-throughput results: PubChem BioAssay, National Center for Advancing Translational Sciences (NCATS)
Hits are enriched below; roughly 2% of the tested compounds scored in any of these assays.
Rango complex inh – qHTS Assay for Inhibitors of Rango (Ran-regulated importin-beta cargo) - Importin beta complex formation | Importin subunit beta-1 (Homo sapiens), Q14974 | Rango CFP/YFP FRET sensor + importin beta, 45 min | Potency, µM (titrated, usually from 92.2 µM), without a hit: at the top dose inhibition of complex formation | 0.031% of 340,000 active | AID 540263, 2011; calls by dose curve;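 also: 0% = DMSO wells and 100% = buffer wells lacking importin beta; nearly all actives have a fitted effect of over 15% in size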
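FRET biosensor Rango (snurportin 1 IBB between N-terminal EYFP and C-terminal Cerulean), 50 nM in PBS/1 mM DTT/0.02% Tween-20/0.1% BSA, preincubated 5 min RT with compound; 0.125 microM importin beta added, 45 min RT, CFP/YFP FRET ratio read.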
Rango release inh – qHTS Assay for Inhibitors of RanGTP induced Rango (Ran-regulated importin-beta cargo) - Importin beta complex dissociation. Biochemical FRET Rango-importin beta, RanGTP-induced dissociation. 0.071% of 340,000 active. Snurportin-1 (Homo sapiens) + GTP-binding nuclear protein Ran (Homo sapiens) + Importin …. Potency, µM (doses to about 46.1 µM), inactives show top-dose activity change, negative = inhibition; calls by dose curve; also: % of control where 0% means no effect; nearly all actives have a fitted effect of over 45% in size
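Rango/importin beta premix (0.1/0.25 uM final), PBS + 1 mM DTT + 0.02% Tween-20 + 0.1% BSA; cpd 5 min RT; FRET pre-read; + RanGTP-RCC1 (0.6 uM Ran, 2 mM GTP, 0.2 uM RCC1); 45 min RT; FRET post-read, ex 430, em 486/530 nm.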
TDP43 rescue – qHTS of TDP-43 Inhibitors; TDP-43 expressing yeast growth rescue, BacTiter-Glo, 24 h; Potency, µM (titrated, usually from 46.1 µM), without a hit: at the top dose growth rescue (activation), hits mostly activators; 1.8% of 410,000 active; also: % of control where 0% means no effect; nearly all actives have a fitted effect of over 50% in size
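Galactose-induced TDP-43 yeast, OD600=0.02, compound pinned; 24 hr, 30 deg C; BacTiter-Glo luminescence for growth. Inhibitors of TDP-43 toxicity read as activators.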
aSyn yeast inh – qHTS of alpha-syn Inhibitors | 0.14% of 370,000 active | Yeast expressing alpha-synuclein, growth rescue, BacTiter-Glo, 24 h | AID 652106, 2013 | Potency, µM (top dose mostly 46.1 µM), inactives show at the highest dose growth rescue (activation), actives largely listed as activators; also: % of control where 0% means no effect; nearly all actives have a fitted effect of over 65% in size
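Readout is rescue of growth in alpha-synuclein-expressing yeast, so inhibitors of toxicity appear as activators. Growth after 24 hr at 30 deg C in galactose medium is quantified by luminescence.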
Abeta rescue – qHTS for compounds that reverse cellular toxicity of Amyloid beta (A-beta) peptide in yeast: Primary Screen; yeast expressing A-beta42, growth rescue, OD600, 48 h; response scale: 0% DMSO, 100% iron-clioquinol control; Potency, µM (titrated, usually from 46.1 µM), actives largely listed as activators; 0.063% of 410,000 active; AID 1347071, 2019; also: nearly all actives have a fitted effect of over 55% in size
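Yeast growth medium received pinned compounds, then yeast cells expressing toxic A-beta were added; plates incubated at 30 C for 48 hr. Growth read as absorbance at 600 nm, normalized to DMSO and equimolar FeCl3 plus clioquinol controls.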
ASM inhibitor – Inhibitors of Secretory Acid Sphingomyelinase (S-ASM): qHTS. placental ASM, HMU-PC fluorogenic substrate, 60 min. Potency, µM (top dose mostly 57.5 µM), without a hit: top-dose activity change, negative = inhibition, actives largely listed as inhibitors. 0.006% of 340,000 active. AID 504937, 2011
Target sequence (P17405 47-631 limits assumed): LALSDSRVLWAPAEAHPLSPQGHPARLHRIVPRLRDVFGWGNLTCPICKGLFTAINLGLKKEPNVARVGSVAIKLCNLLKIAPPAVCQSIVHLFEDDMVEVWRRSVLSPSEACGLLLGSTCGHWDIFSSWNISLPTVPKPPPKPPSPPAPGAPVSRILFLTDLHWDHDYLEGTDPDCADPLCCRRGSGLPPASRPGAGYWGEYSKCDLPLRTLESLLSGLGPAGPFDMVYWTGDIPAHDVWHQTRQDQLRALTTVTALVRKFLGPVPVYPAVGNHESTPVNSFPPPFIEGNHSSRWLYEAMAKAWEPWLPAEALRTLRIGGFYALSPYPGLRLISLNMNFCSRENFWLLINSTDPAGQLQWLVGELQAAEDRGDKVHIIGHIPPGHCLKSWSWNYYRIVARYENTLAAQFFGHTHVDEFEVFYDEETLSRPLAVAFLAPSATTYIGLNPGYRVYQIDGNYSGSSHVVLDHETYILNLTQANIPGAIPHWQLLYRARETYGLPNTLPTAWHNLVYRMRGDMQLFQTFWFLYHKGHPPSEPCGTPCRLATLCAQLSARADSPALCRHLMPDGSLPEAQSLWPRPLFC
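Steps: dispense placental human ASM, pin compound, wait 10 min at room temperature, add HMU-PC0 substrate at 9 uM final, incubate 60 min at 37 °C, add stop solution raising pH to 10, read fluorescence.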
Starred values were filed as active, the others as inactive; i = inactive; ? = inconclusive; nt = not tested or not shown; [ ] = remark or other dose. Unless noted, calls follow the shape of the dose curve; as a rule, active = well fitted curve in the direction sought with a large enough effect; inconclusive = small, poorly fitted or top-dose-only effect, or another doubt; inactive = no such curve, though single readings can be large; an effect the other way counts as inactive or inconclusive. Potency is read from the fitted curve at half-maximal effect.

SMILES	Rango complex inh	Rango release inh	TDP43 rescue	aSyn yeast inh	Abeta rescue	ASM inhibitor
Cc1cc(C)c2sc(NNC(=O)c3ccc(S(=O)(=O)N4CCc5ccccc5C4)cc3)nc2c1	3.0%	-2.9%	7.94µM*	4.7%	i	-14.0%
O=S(=O)(NCC(c1ccccc1)N1CCc2ccccc21)c1ccc(Cl)cc1 (stereo not given)	nt	nt	11.2%	nt	i	nt
CS(=O)(=O)c1oc(-c2ccc(F)cc2)nc1S(=O)(=O)c1ccc(Cl)cc1	nt	nt	0.0%	nt	i	nt
CCCCCc1c(O)c2ccccc2[nH]c1=O	-0.7%	-15.5%	6.0%	-3.9%	i	5.5%
Cc1ccc2nc(Nc3ccc(Br)cc3)nc(-c3ccccc3)c2c1	nt	nt	12.7%	nt	i	nt
Cc1ccc(Cl)cc1N(C)C(=O)c1sc2nc3n(c(=O)c2c1C)CCCC3	nt	nt	20µM*	nt	i	nt
O=S(=O)(NCCOc1ccccc1F)c1cccc(Br)c1	1.3%	6.3%	12.6µM*	9.1%	?	-1.4%
O=C(CSc1nnc(-c2ccccn2)o1)Nc1ccc(F)cc1	-0.5%	-0.8%	17.3%	-5.1%	i	4.4%
CCCNC(=O)c1ccc(-c2nc(CS(=O)(=O)c3ccc(C)cc3)c(C)o2)cc1	nt	nt	20.1%	nt	i	nt
CC[C@@]1(c2ccccc2)C(=O)N(C(=O)OC)N1C(=O)OC	?	-4.7%	3.4%	-0.3%	i	3.3%
Oc1ccc(N=Cc2ccc(OCc3ccccc3)cc2)cc1	-0.6%	3.9%	25.1µM*	1.6%	i	-0.4%
CCOc1ccc2nc(N3CCN(C(=O)c4ccc5c(c4)CCCC5)CC3)sc2c1	nt	nt	19.9%	nt	i	nt
Cc1ccc(C(=O)Nc2cc(Cl)ccc2-n2cncn2)s1	0.8%	37.2%	?	10.0%	i	1.8%
c1ccc(OCCn2c(-c3ccco3)nc3ccccc32)cc1	?	-30.9%	?	?	i	-1.7%
Cc1nc([N+](=O)[O-])c(Br)n1Cc1ccc(Cl)c(Cl)c1	2.0%	-0.1%	14.1µM*	-10.0%	i	-2.8%
COc1ccc(C(=O)/C=C/Nc2cc(C)on2)c(OC)c1	2.6%	-3.8%	?	12.6µM*	i	14.6%
Cc1nc(C)c(-c2csc(NCc3ccccc3)n2)s1	2.0%	18.9%	20µM*	-1.6%	i	1.2%
CC(C)(C)c1ccc(C(=O)N2CCNCC2)cc1	0.0%	-20.0%	-3.9%	-5.3%	i	-1.1%
Cn1c(=O)c2c(-c3ccccc3Cl)n(-c3cc(Cl)ccc3O)cc2n(C)c1=O	nt	nt	9.0%	nt	i	nt
O=C1C2ON(c3ccccc3)C(c3ccncc3)C2C(=O)N1c1ccc(Br)cc1 (stereo not given)	4.0%	5.1%	?	15.5%	i	-6.6%
COc1ccccc1C/C(N)=N/OC(=O)c1ccco1	4.5%	1.3%	10µM*	-32.7%	i	3.2%
C=CCNC(=S)NC(=O)c1ccc(C)c(Br)c1	-4.3%	9.0%	?	-1.0%	10µM*	-3.7%
COc1ccc(OC)c2sc(N3CCN(C(=O)C(C)(C)C)CC3)nc12	nt	nt	22.4µM*	nt	i	nt
Cn1cc(/C=C(\C#N)C(=O)Nc2ccccc2O)c2ccccc21	?	18.4µM*[inhibitor]	?	0.7%	i	-13.8%
COc1cccc(OC)c1C(=O)Nc1ccc(S(=O)(=O)Nc2nccc(C)n2)cc1	nt	nt	23.0%	nt	i	nt
SMILES	Rango complex inh	Rango release inh	TDP43 rescue	aSyn yeast inh	Abeta rescue	ASM inhibitor
COc1ccc(-n2c(/C=C/c3cc(OC)c(OC)cc3OC)nc3cc4ccccc4cc3c2=O)cc1Cl	nt	nt	26.6%	nt	i	nt
COc1ccc(S(=O)(=O)N(Cc2nc(-c3ccc(Cl)cc3)no2)C2CCCCC2)cc1	nt	nt	-12.1%	nt	i	nt
COc1ccc(OC)c2sc(N3CCN(C(=O)C4CC4)CC3)nc12	nt	nt	0.0%	nt	i	nt
CC(C)CNC(=O)N1[C@H](c2cccs2)[C@@H](C)C(=O)[C@@H](C)[C@@H]1c1cccs1	nt	nt	5.7%[9.22 µM]	nt	i	nt
Cc1cc(NC(=O)COc2ccc(Cl)cc2Cl)n(-c2ccccc2)n1	0.4%	11.0%	17.5%	2.8%	i	0.5%
O=c1sc2ccccc2n1CCOc1ccccc1	0.3%	0.5%	11.2µM*	0.1%	i	-2.1%
CC[C@]1(c2ccccc2)C(=O)N(C(=O)OC)N1C(=O)OC	-2.7%	51.7%	-1.2%	0.5%	i	-4.3%
CCOC(=O)C(=CNNc1cccc(Cl)c1)C(=O)OCC	3.8%	-27.1%	11.2µM*	27.4%	i	-3.6%
COc1ccc(C)cc1N(C)C(=O)c1sc2nc3n(c(=O)c2c1C)CCCCC3	nt	nt	23.5%	nt	i	nt
COc1ccc(C(=O)COC(=O)c2cc([N+](=O)[O-])ccc2N2CCOCC2)c(OC)c1	-2.4%	22.3%	?	0.0%	i	-11.2%
COc1ccc(-c2csc(Nc3cccc(C)n3)n2)cc1	-2.5%	-11.9%	17.8µM*	-27.4%	i	-2.0%
CC(C)S(=O)(=O)c1oc(-c2ccc(F)cc2)nc1S(=O)(=O)c1ccccc1	nt	nt	12.6µM*	nt	i	nt
Cc1ccc2nc(NC(=O)c3ccccn3)sc2c1	-0.4%	-1.0%	10µM*	7.08µM*	i	-1.6%
CCOc1ccccc1C(=O)Nc1ccccc1O	-3.0%	1.1%	14.1µM*	-12.1%	i	-1.4%
Cc1ccc(N2CCN(C(=O)CCc3c(C)nc4ncnn4c3C)CC2)c(C)c1	nt	nt	-3.9%	nt	i	nt
Oc1ccc(/C=N/Nc2nccnc2Cl)c(O)c1	-5.2%	1.7%	13.7%	11.2µM*	i	-2.0%
COc1ccccc1N1C(=O)S/C(=C\c2cc(C)n(C)c2C)C1=O	?	18.4µM*	-0.9%	-1.8%	i	18.5%
COc1ccc2sc(N(Cc3cccnc3)C(=O)CCc3ccccc3)nc2c1	nt	nt	8.7%	nt	i	nt
N#Cc1c(-c2ccccc2)cc(C2CC2)nc1N	1.5%	-8.5%	12.6µM*	-0.2%	i	-2.5%
CCOC(=O)C(=CNc1ccc(Cl)cn1)C(=O)OCC	2.0%	0.6%	11.2µM*	1.8%	i	0.1%
CCN(Cc1ccccc1)C(=O)c1cnn(-c2ccc(F)cc2)c1-n1cccc1	nt	nt	35.5µM*	8.0%	i	nt
